Screening data as filed in PubChem.
Nrf2 activator: activators of Nrf2 (ARE) signaling | AID 624171 | Potency, µM (doses to about 46.1 µM), most hits filed as activators | AREc32 ARE-luciferase reporter (MCF7-derived line), luminescence, 24 h | hit rate 0.31% among 410,000; also: nearly all actives have a fitted effect of over 65% in size
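Steps: seed AREc32_Fluc cells (1000/well, 5% FBS OPTI-MEM); incubate overnight at 37 deg C; add 23 nL compound; incubate 24 hr; add Steady-Glo; hold 30 min RT; read luminescence.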
ATXN2 expr inh: inhibitors of ATXN2 expression. HEK-293 ATXN2-luciferase reporter, luminescence, 24 h. Potency, µM (series often up to 57 µM), usual class: inhibitors. hit rate 0.72% among 360,000. AID 1745845; also: nearly all actives have a fitted effect of over 55% in size
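qHTS (up to 57 uM final) was run with 24 h compound exposure of reporter cells at 37 °C. Each well was multiplexed: SteadyGlo luminescence measured ATXN2-luciferase expression after a fluorogenic Gly-Phe-AFC viability readout (25 uM final).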
Nrf2 block: blocks Nrf2 signaling; AID 504444; A549 ARE-Fluc reporter, luciferase luminescence, 18-24 h; hit rate 2.1% among 360,000; Potency, µM (highest dose often 46 µM), hits mostly inhibitors; also: nearly all actives have a fitted effect of over 60% in size
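Concentration-response testing used A549 ARE_Fluc cells at 5000 cells/well. Following an 18-24 h compound incubation, viability was read by fluorescence (Ex 405/Em 525) and luciferase output by luminescence.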
A549 viability: A549 cytotoxicity, counter-screen for Nrf2 inhibitors | AID 504648 | hit rate 0.16% among 390,000 | A549 ARE-Fluc cells, CellTiter-Fluor viability, 18-24 h | Potency, µM (highest dose often 46 µM), usual class: inhibitors
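Cytotoxicity counterscreen: CellTiter-Fluor fluorescence was measured in A549 ARE_Fluc cells after 18-24 h of compound exposure in a concentration series. The subsequent BugLite luminescent read reports ARE-luciferase activity.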
S2 tox: cell viability loss in ATXN counter-screen. Potency, µM (titrated, usually from 56.7 µM), most hits filed as cytotoxic. hit rate 0.49% among 400,000. S2 cells (HEK-293 line with an ATXN2-luciferase reporter) viability, CellTiter-Fluor protease fluorescence, 24 h; also: nearly all actives have a fitted effect of over 40% in size
Numbers stand for hits; 0 = inactive; ? = inconclusive; - = not tested or not shown; ! = not active in a repeat; [ ] = another dose, or the depositor's remark. In the library only some 2.9% were active in any assay of this set; here they are far more common. Calls follow the shape of the dose curve; as a rule, active = well fitted curve in the direction sought with a large enough effect; inconclusive = small, poorly fitted or top-dose-only effect, or another doubt; inactive = no such curve, though single readings can be large; an effect the other way counts as inactive or inconclusive.

SMILES | Nrf2 activator | ATXN2 expr inh | Nrf2 block | A549 viability | S2 tox
Cc1c(Br)c([N+](=O)[O-])nn1CC(=O)Nc1ccc(Cc2ccncc2)cc1 | 0 | ? | 18µM | ? | 0
Cc1ccc(CNC(=O)c2nn(C)c3c2CS(=O)(=O)c2ccccc2-3)cc1 | 0 | 0 | 0 | 0 | 0
COC(=O)C1C2C=CC(C3CC23)C1C(=O)OCC(=O)c1ccccc1 (stereo unspecified) | 0 | 0 | 0 | - | 0
O=C1CCCC2=C1C1(CCCC1)N=C(Nc1nc3cc4ccccc4cc3o1)N2 | - | - | 0 | 0 | -
O=C1CC(c2nc3ccccc3n2CCCCOc2ccccc2)CN1c1ccccc1Cl (stereo unspecified) | 0 | ? | ? | 0 | 28.2µM
Cc1ccc(NC(=S)NC(NC(=O)c2ccccc2)C(Cl)(Cl)Cl)c(C)c1 (stereo unspecified) | 0 | 0 | 20.6µM | ? | ?
c1csc(-c2nnc(N3CCCCCC3)c3ccccc23)c1 | 13µM | 0 | 0 | 0 | 0
Cc1cc(C)cc(N(C(=O)c2snc(C(N)=O)c2N)C(C(=O)NCC2CCCO2)c2cccs2)c1 (stereo unspecified) | 0 | 0 | 0 | 0 | ?
O=C(Nc1ccn(Cc2c(F)c(F)c(F)c(F)c2F)n1)c1cccc(Cn2cc([N+](=O)[O-])cn2)c1 | 0 | ? | 18.4µM | 0 | 0
COc1cccc2c1C(=O)c1c(O)c3c(c(O)c1C2=O)C[C@@](O)(C(=O)CO)C[C@@H]3O[C@H]1C[C@H](N)[C@H](O[C@@H]2CCCCO2)[C@H](C)O1 | - | 0.4µM | - | - | 16µM
Cc1cccc(-c2[nH]c(C(C)(C)C)nc2-c2ccc3c(c2)OCO3)n1 | - | 15.3µM | - | - | -
Nc1nonc1-n1nnc(C(=O)N/N=C/c2ccccc2)c1CN1CCc2ccccc21 | 0 | 0 | 0 | 0 | 0
CCOC(=O)c1sc(=S)n(C)c1NC(=O)c1cccc(Br)c1 | 0 | ? | ? | 0 | 0
COc1ccc(N(CC(C)C)S(=O)(=O)c2nnc(NC(=O)c3cccs3)s2)cc1 | 0 | - | 21µM | 0 | -
O=C(c1ccccc1)C1OC1C(=O)c1ccccc1 (stereo unspecified) | 13µM | 0 | ? | 0 | ?
CSC1=NC(C)(C)C=C(/C=C/c2c(Cl)cccc2Cl)N1 | ? | 0 | 0 | 0 | 0
COc1cccc2sc(=NC(=O)CS(=O)(=O)c3ccc(F)cc3)n(C)c12 | 0 | 0 | 0 | 0 | 0
CCCCN(C)S(=O)(=O)c1ccc(C(=O)Nc2nnc(CSC)o2)cc1 | 0 | ? | 10µM | 0 | 0
COc1cc2c(=O)c(C(=O)c3ccc(C)c(C)c3)cn(Cc3ccccc3F)c2cc1OC | 0 | 0 | ? | 21µM | ?
Cn1nnnc1Sc1ncnc2scc(-c3ccc(S(C)(=O)=O)cc3)c12 | - | - | ? | 0 | -
CCCN(CCC)S(=O)(=O)c1ccc(Cl)c([N+](=O)[O-])c1 | ? | ? | 0 | 0 | 24µM
COc1ccc(CCNC(=O)CCn2c(=O)c3ccccc3n(Cc3c(C)cc(C)cc3C)c2=O)cc1OC | 0 | 0 | 0 | 0 | 0
COc1cccc(/C=N/NC(=O)c2cc3cc([N+](=O)[O-])ccc3s2)c1O | 0 | ? | 14.6µM | ? | -
CCC1CSC(Nc2ccc(C(=O)/C=C/c3ccc(Oc4ccccc4)cc3)cc2)=N1 (stereo unspecified) | 0 | ? | ? | 0 | ?
OC(c1ccc(Cl)c(Cl)c1)c1ncc(-c2ccccc2F)[nH]1 (stereo unspecified) | 0 | 0 | - | - | 0
SMILES | Nrf2 activator | ATXN2 expr inh | Nrf2 block | A549 viability | S2 tox
Cn1c(SCc2ccc(Cl)cc2)nnc1-c1ccc2nonc2c1 | 0 | - | 0 | 0 | 0
NS(=O)(=O)c1ccc(N/N=C/c2cn(-c3ccccc3)nc2-c2cccs2)c([N+](=O)[O-])c1 | 0 | ? | 10.3µM | 13µM | ?
O=C(COC(=O)c1cc([N+](=O)[O-])ccc1N1CCOCC1)Nc1cccc(F)c1 | 0 | 0 | ? | 4.6µM | 0
CCOC(=O)c1cccc(NC(=O)CN2C(=O)CC(C)(C)Sc3ccccc32)c1 | 0 | 0 | ? | 0 | 28µM
O=C(CN(Cc1ccccc1)C(=O)CCl)c1cccc(Br)c1 | 0 | 22µM | 0 | 0 | 25µM
Cc1ccc(C(=O)Nc2ccc3ccccc3n2)cc1 | 0 | 0 | ? | 0 | 0
COc1cccc(N2CCN(c3c4c(nc5ncnn35)CCC4)CC2)c1 | 0 | 0 | 13µM | 0 | 0
S=c1[nH]cnc2sc(Nc3ccccc3)nc12 | 0 | - | ? | 0 | 11µM
Cc1cccc(OCCCn2c(CCNC(=O)C(C)(C)C)nc3ccccc32)c1 | 0 | 0 | 0 | 0 | ?
Cc1ccc(-c2cn3c(=O)cc(C)[nH]c3n2)cc1 | 0 | 0 | 5.8µM | 0 | 0
Cc1ccc(NC(=O)c2cccc(S(=O)(=O)N3CCN(c4ccccc4)CC3)c2)nc1 | 0 | 0 | 15µM | 0 | 0
Cc1ccc(C)c(NC(=O)COC(=O)c2ccc(S(=O)(=O)N3CCCCC3)cc2)c1 | 0 | 0 | 0 | 0 | 0
CO[C@@H]1[C@@H](O[C@@H]2O[C@H](C)[C@@H](O[C@H]3C[C@@](C)(O)[C@@H](O)[C@H](C)O3)[C@H](N(C)C)[C@H]2O)[C@@H](CC=O)C[C@@H](C)[C@@H](O[C@@H]2CC[C@H](N(C)C)[C@@H](C)O2)/C=C/C=C/C[C@@H](C)OC(=O)C[C@H]1O | - | - | - | - | 0
O=C(Nc1ccccc1)N1CCCN(c2nccc(C(F)(F)F)n2)CC1 | 0 | 0 | 0 | 0 | 0
C[C@H](C[C@H](O)[C@H]1OC1(C)C)C1=C2C[C@H](O)C3[C@@]4(C)CCC(=O)C(C)(C)C4CC[C@]3(C)[C@@]2(C)CC1 (stereo partly specified) | 0 | ? | ? | 0 | 25µM
Cc1cc(C(=O)N2CCN(c3cc(Cl)ccc3C)CC2)c2c(C)nn(-c3ccccc3)c2n1 | 0 | 0 | 0 | 0 | 0
CCOc1cccc(C2NC(=S)NC(C)=C2C(=O)Nc2ccccc2)c1 (stereo unspecified) | 0 | 0 | 0 | 0 | 0
COc1ccc(OC)c(CCNC(=O)Cn2nc(C)c3c(C)n(-c4ccc(C)cc4)nc3c2=O)c1 | 0 | 0 | 10µM | 0 | 0
COc1ccc2[nH]cc(CCNC(=O)Cc3ccc(Br)cc3)c2c1 | 0 | 0 | 0 | 0 | 0
O=C(NCc1cccnc1)NC(=O)c1ccc(Cl)cc1 | 0 | 0 | 0 | 0 | 0
COc1ccc(OC)c(NC(=O)c2ccc(CN(c3cc(Cl)ccc3C)S(=O)(=O)c3ccccc3)cc2)c1 | 0 | 0 | 0 | 0 | 0
CCn1c(C)nc2cc(C(=O)N/N=C(\C)c3ccccc3O)ccc21 | 0 | - | ? | 0 | -
COc1cccc2c(=O)cc(C)n(CC(=O)Nc3ccc(C)c(C)c3)c12 | 0 | 0 | ? | 0 | 0
COC(=O)c1cc(NC(=O)c2ccc(Cn3cc(Cl)cn3)o2)cc(C(=O)OC)c1 | 0 | ? | 21µM | ? | 20µM
CCOC(=O)Cn1nc(C)c(NC(=O)COc2ccc(Cl)cc2C)c1C | 0 | 0 | 23µM | 0 | 0
CCOC(=O)c1cnc2ccc(OCC)cc2c1Nc1ccc(OCc2ccccc2Cl)cc1 | 0 | 0 | 20.6µM | 0 | 0
CC(C)CN(C(=O)COC(=O)c1ccc([N+](=O)[O-])s1)c1c(N)n(Cc2ccccc2)c(=O)[nH]c1=O | 0 | 0 | 0 | 0 | 0
CCOC(=O)c1cccc(NC(=O)Nc2ccc3c(c2)N(C)C(=O)c2ccccc2S3)c1 | 0 | - | 21µM | 0 | -
O=C(CN1CCC(Cc2ccccc2)CC1)NCCc1ccc(F)cc1 | 0 | 0 | ? | ? | 0
Cc1ccc(S(=O)(=O)SCCCSS(=O)(=O)c2ccc(C)cc2)cc1 | 0 | 0 | 0 | 0 | ?
